GSH bead fluor: GSH bead compound fluorescence profile | GSH beads flow cytometry, compound fluorescence 488/530 nm; active compounds read high | 190,000 tested, 0.25% active | fluorescence (KMESF) at 10 µM; in the data active = fluorescence above about 89;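 also: glutathione beads carrying GST-tagged Bcl family fusion proteins plus one bare bead set; values are compound well signal with DMSO vehicle wells as background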
RGS4-Gao reg: modulates binding of RGS4 to human Galphao; P09471; Multiplexed bead flow cytometry; actives lie on both sides; 220,000 tested, 0.33% active; AID 1415; binding response (% of control), % at 10 µM; in the data active = binding response below about 49% or above about 150%; inactive = in between;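 also: fluorescent Galphao activated with aluminum fluoride binding bead-coupled RGS4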
Avidin fluor: avidin bead compound fluorescence profile. 220,000 tested, 0.38% active. Avidin beads, compound fluorescence 488/530 nm, flow cytometry; active compounds read high. fluorescence (KMESF) at 10 µM; in the data active = fluorescence above about 47
RGS8-Gao: regulators of human RGS8-Galphao interaction | multiplexed bead flow cytometry, RGS8-Galphao binding; actives lie on both sides | response (percent of control binding), % at 10 µM | 220,000 tested, 0.34% active | AID 1423; in the data active = response below about 60% or above about 140%; inactive = in between;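 also: Galphao activated as the GDP aluminium fluoride complex binding bead-coupled RGS8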
RGS7-Gao: regulators of human RGS7-Galphao interaction. AID 1439. Multiplexed bead flow cytometry, RGS7-Galphao binding; actives lie on both sides. P09471. 220,000 tested, 0.35% active. binding response (% of control), % at 10 µM; in the data active = binding response below about 49% or above about 150%; inconclusive = no clear call, values can overlap the other calls; inactive = in between;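 also: fluorescent Galphao held in activated GDP-AlF4 state binding bead-coupled RGS7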
RGS16-Gao: modulates binding between human RGS16 and Galphao | AID 1441 | binding response (% of control), % at 10 µM | O15492+P09471 | bead-based flow cytometry RGS16-Galphao binding, fluorescence; actives lie on both sides | 220,000 tested, 0.38% active;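 also: Galphao activated by GDP with aluminum fluoride before binding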
Target sequence (O15492 whole entry, looked up): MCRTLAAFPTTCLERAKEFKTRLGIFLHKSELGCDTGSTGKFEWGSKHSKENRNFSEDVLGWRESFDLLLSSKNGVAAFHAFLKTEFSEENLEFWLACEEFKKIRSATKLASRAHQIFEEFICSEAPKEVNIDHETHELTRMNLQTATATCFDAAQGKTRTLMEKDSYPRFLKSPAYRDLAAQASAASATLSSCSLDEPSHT
Target sequence (P09471 whole entry, looked up): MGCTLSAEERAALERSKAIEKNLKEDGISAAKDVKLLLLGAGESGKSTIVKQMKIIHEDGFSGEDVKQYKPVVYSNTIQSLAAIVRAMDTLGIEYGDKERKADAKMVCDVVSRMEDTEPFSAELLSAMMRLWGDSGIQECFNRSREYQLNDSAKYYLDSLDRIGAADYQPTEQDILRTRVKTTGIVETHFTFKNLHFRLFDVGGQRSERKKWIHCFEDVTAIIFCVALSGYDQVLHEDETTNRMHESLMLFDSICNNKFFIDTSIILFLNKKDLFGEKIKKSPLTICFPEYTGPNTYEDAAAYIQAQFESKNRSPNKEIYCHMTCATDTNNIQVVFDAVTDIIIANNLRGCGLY
RGS-Gao: RGS4-Galphao interaction regulator (human); shares compounds with RGS16-Gao; multiplexed bead flow cytometry, RGS–Galpha-o binding; RGS4–Galpha-o binding response, % at 10 µM; 1,600 tested, 99% active; AID 1504;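 also: fluorescently labeled Galpha-o bound to GDP with aluminium fluoride binding biotinylated RGS beads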
Biotin-avidin: counter-screen: compounds disrupting biotin binding to avidin beads | shares compounds with RGS16-Gao | streptavidin beads, fluorescein-biotin binding, flow cytometry | inhibition, % at 10 µM | 1,700 tested, under 10 active | AID 1783;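 active = inhibition above 50%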;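 also: median green fluorescence of gated singlet beads compared with DMSO control wells; 0% = DMSO wells and 100% = complete loss of bead fluorescence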
RGS8-Gao single: confirmation of regulators of human RGS8-Galphao interaction; shares compounds with RGS16-Gao; 1,700 tested, 3% active; AID 1836; binding response (% of control), % at 10 µM; bead-based flow cytometry RGS8-Galphao binding, fluorescence; actives lie on both sides; in the data active = binding response below about 72% or above about 130%; inactive = in between;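 also: Galphao activated as GDP AlF4 complex before binding bead RGS8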
RGS7-Gao confirm: RGS7-Galphao interaction regulation, single point confirmation; shares compounds with RGS16-Gao; bead-based flow cytometry RGS7-Galphao binding; actives lie on both sides; response (percent of control binding), % at 10 µM; 1,700 tested, 7.8% active; AID 1837; in the data active = response below about 75% or above about 130%; inactive = in between;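 also: fluorescent Galphao activated with GDP and aluminum fluoride binding bead-coupled RGS7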
RGS16-Gao single: confirmation of regulators of human RGS16-Galphao interaction; shares compounds with RGS16-Gao; response (% of control binding), % at 10 µM; 1,700 tested, 4% active; bead-based flow cytometry, RGS16-Galphao binding; actives lie on both sides; in the data active = response below about 74% or above about 130%; inactive = in between;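 also: Galphao activated as the GDP aluminium fluoride complex binding bead-coupled RGS16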
RGS4-Gao single: confirmation of regulators of human RGS4-Galphao interaction; binding response (% of control), % at 10 µM; RGS4-Galphao binding, multiplexed bead flow cytometry; actives lie on both sides; shares compounds with RGS16-Gao; 1,700 tested, 4% active; in the data active = binding response below about 74% or above about 130%; inactive = in between
RGS19-Gao conf: confirmation of regulators of human RGS19-Galphao interaction; bead-based flow cytometry RGS19-Galphao binding; actives lie on both sides; 1,700 tested, 5% active; response (percent of control binding), % at 10 µM; shares compounds with RGS16-Gao; in the data active = response below about 50% or above about 160%; inactive = in between;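 also: 100% = no compound control and 0% = blank background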
Numbers without * were called inactive; ? = inconclusive; . = no result shown; [ ] = dose if it differs, or a comment. Sampled rows, rich in hits. Any-hit rate of the full collection: about 1.2%. Unless noted, no rule for the calls is given here.

SMILES | GSH bead fluor | RGS4-Gao reg | Avidin fluor | RGS8-Gao | RGS7-Gao | RGS16-Gao | Biotin-avidin | RGS8-Gao single | RGS7-Gao confirm | RGS16-Gao single | RGS4-Gao single | RGS19-Gao conf | others
CCc1nc2c(oc3ccccc32)c(=O)[nH]1 | 12 | 99 | 36 | 102 | 100 | 100 | . | . | . | . | . | .
COCCNC(=O)C1=NOC(Cn2cc(C#N)c(=O)n(C)c2=O)C1 (centres undefined) | 11 | 104 | 9 | 100 | ? | 100 | . | . | . | . | . | .
Cc1ccc(Nc2nc(NCc3ccco3)c3ccccc3n2)cc1 | 16 | 96 | 8 | 101 | 90 | 98 | . | . | . | . | . | .
CCN(c1ccc(N=Cc2c(O)n(Cc3ccc(OC)cc3)c(=O)c3ccccc23)cc1)C(C)C | 155* | 124 | 19 | 103 | 163*[activator] | 120 | 2 | 116 | 309*[activator] | 194*[activator] | 221*[activator] | 473*[activator] | RGS-Gao=124*
CC[n+]1c(/C=C/C=C/N(C(C)=O)c2ccccc2)sc2cc(OC)ccc21 | 6 | 135 | 30 | 93 | 155*[activator] | 143 | . | . | . | . | . | . | RGS-Gao=135*
O=C(c1cc([N+](=O)[O-])ccc1N1CCOCC1)N1CCOCC1 | 9 | 96 | 1 | 89 | 98 | 70 | . | . | . | . | . | .
Cc1nn(-c2cc(N3CCCC3)ccc2[N+](=O)[O-])c(=O)c2ccccc12 | 33 | 95 | 7 | 96 | 101 | 86 | . | . | . | . | . | .
CCN(CC)S(=O)(=O)c1ccc(Cl)c(C(=O)Oc2cccc(-c3cnc4ccccc4n3)c2)c1 | 12 | 101 | 6 | 97 | 99 | 93 | . | . | . | . | . | .
CCCc1nc2oc3ccccc3c(=O)c2c(=O)n1CCCOC | . | 105 | 13 | 103 | ? | 106 | . | . | . | . | . | .
CN(C)C(=S)Nc1ccc2c(c1)OCCO2 | . | 40* | 4 | 69 | ? | 46 | 0 | 100 | 97 | 101 | 101 | 112
CN1C2CCC1CC(NC(=O)CSCc1ccc(Cl)cc1Cl)C2 (centres undefined) | . | 103 | 3 | 102 | ? | 99 | . | . | . | . | . | .
CN1CCN(C(CNS(=O)(=O)c2ccc(Cl)cc2)c2cccnc2)CC1 (centres undefined) | 33 | 110 | 130* | 111 | 157*[activator] | 164 | -1 | 98 | 94 | 97 | 95 | 90 | RGS-Gao=110*
CCn1c(=O)n(CC(=O)N2CC(C)CC(C)C2)c(=O)c2ccccc21 (centres undefined) | 11 | 101 | 33 | 100 | 98 | 97 | . | . | . | . | . | .
CCOC(=O)c1cnn(-c2ccccc2)c1NC(=O)CN1CCOCC1 | . | 103 | 8 | 103 | ? | 102 | . | . | . | . | . | .
CCOC(=O)N1CCN(C(=O)CN(Cc2ccc(Cl)cc2)S(=O)(=O)c2ccc(C)cc2)CC1 | 42 | 98 | . | 99 | 92 | . | -1 | 97 | 97 | 98 | 100 | 93
Cc1oc2ccc(O)c(CN(C)C)c2c1C(=O)c1ccccc1 | 12 | 123 | 16 | 153*[activator] | 122 | 275 | 1 | 100 | 100 | 98 | 97 | 108 | RGS-Gao=123*
O=C(NCC(c1ccco1)N1CCCCC1)c1ccc2c(c1)S(=O)(=O)c1ccccc1C2=O (centres undefined) | 7 | 103 | 25 | 103 | 102 | 111 | . | . | . | . | . | .
O=C1c2ccccc2C(=O)N1CC1CCCO1 (centres undefined) | 19 | 100 | 7 | 100 | 98 | 98 | . | . | . | . | . | .

Screens from PubChem BioAssay.
